Our source for the inhibition values is PubChem BioAssay AID651636 (Sanford-Burnham Center for Chemical Genomics, 2012).

The whole screen tested about 360,000 compounds, of which about 3,000 (0.83%) were called active. The full list was thinned out, with actives kept by preference. Unmarked numbers belong to inactive results. Rule as the data show it: active = inhibition above about 38%; inactive = the rest.

The term inhibition denotes the drop in the measured response relative to a control, in per cent.

Chain of G-protein coupled receptor 183 (Homo sapiens) (P32249 whole entry, looked up, the tested form may be a part): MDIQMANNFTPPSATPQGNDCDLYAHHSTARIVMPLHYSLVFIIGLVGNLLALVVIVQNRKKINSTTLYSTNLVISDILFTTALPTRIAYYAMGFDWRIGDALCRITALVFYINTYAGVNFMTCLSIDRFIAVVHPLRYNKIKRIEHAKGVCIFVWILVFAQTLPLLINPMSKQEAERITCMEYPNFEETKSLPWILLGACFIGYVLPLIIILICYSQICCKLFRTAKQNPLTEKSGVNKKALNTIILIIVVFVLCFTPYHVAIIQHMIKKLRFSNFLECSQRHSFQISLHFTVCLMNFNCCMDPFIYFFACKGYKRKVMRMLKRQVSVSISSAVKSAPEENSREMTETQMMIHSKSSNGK

This experiment addresses G-protein coupled receptor 183 (Homo sapiens) (UniProt P32249). Description: blockers of oxysterol-driven EBI2 arrestin signaling – cell-based, luminescence, 7a,25-OHC stimulation, uHTS, primary screen (AID 651636).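 Also: enzyme fragment complementation signal reports receptor beta-arrestin coupling in cells; 0% = agonist plus DMSO wells and 100% = wells without agonist.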 The note with it: EBI2 beta-arrestin recruitment, 7a,25-OHC stimulated, at 5 µM, stronger effect = higher value. A general note: Activated receptors often draw arrestin, which recruitment assays turn into a signal.
Regarding `O=C(c1ccccc1Oc1ccccc1)N1CCN(c2ccc(F)cc2)CC1`, the inhibition is 7.76%.

For `O=S(=O)(c1ccc(Cl)s1)N1CCC2(CC1)OCCO2`, the inhibition is 1.76%.

With `COc1cccc(NC(=O)Cn2c3ccccc3c3nc4n(c(=O)c32)CCS4)c1`, the inhibition was 62% (active).

As to `CC(=O)NC12CC3CC(C1)CC(C(=O)N1CCN(C(=O)c4ccco4)CC1)(C3)C2`, the inhibition was 1.98%.

In the case of `CC(CNc1ccc([N+](=O)[O-])cc1)NC(=O)c1ccccc1Br` (centres undefined), the inhibition was 28.5%.

Regarding `COc1ccccc1N1CCN(C(=O)C(=O)N/N=C/c2ccccc2F)CC1`, the inhibition is 2.46%.

Take `Cc1cccc(OCCC(=O)OCc2csc(CC(=O)Nc3ccccc3C)n2)c1`: the inhibition is -1.51%.

As for `CC(C)C(c1nnnn1C1CCCC1)N1CCN(c2ccccc2F)CC1` (centres undefined), the inhibition was 11.7%.

As for `O=C(NC(CC(=O)N1CCN(c2ccccc2)CC1)c1ccccc1)c1ccccc1Cl` (centres undefined), the inhibition is 11.4%.

Regarding `CC(=O)Nc1ccc(N2C(=O)CCC2=O)cc1C`, the inhibition was 4.9%.

On to `COc1ccccc1CNC(=O)C1CCN(c2nc3ccccc3o2)CC1`, for which the inhibition is 4.11%.

With `CC(=O)Nc1ccc(CNc2nc(NCCN(C)C)nc3cc(-c4ccccc4)sc23)cc1`, the inhibition was 0.94%.

Consider `COc1ccc(NC(=O)CSc2ncnc3[nH]ncc23)cc1`, for which the inhibition was -1.87%.

With `CCOc1ccc(CN(Cc2ccco2)S(=O)(=O)c2ccc(-n3cnnn3)c(OC)c2)cc1`, the inhibition is 50.9% (active).

Take `COc1cccc(CNC(=O)C2CCN(S(=O)(=O)c3cccc4cccnc34)CC2)c1`: the inhibition is -6.22%.

On to `COc1ccc(/C=C/C(=O)c2ccc(OC)cc2O)cc1`, for which the inhibition is 73.8% (active).

As to `CC[C@@H]1Cc2cc(O)ccc2C2=C1c1ccc(O)cc1C[C@H]2CC`, the inhibition is 49.4% (active).

`CC1CN(C2CCN(C(=O)COc3ccccc3)CC2)CC(C)O1` (centres undefined): the inhibition was -0.0245%.

In the case of `O=C(CSc1nc(C2CC2)nc2ccccc12)Nc1cccc(O)c1`, the inhibition is -2.33%.

Turning to `CC(C)(C)OC(=O)C[C@@H]1C/C=C\C[C@@H](CC(=O)N[C@@H](CO)Cc2ccccc2)C(=O)N2CCC[C@H]2COC1=O`, the inhibition was 1.7%.

In the case of `CC(=O)c1ccc(S(=O)(=O)Nc2ccc(-c3ccc4nncn4n3)cc2)cc1`, the inhibition is 6.72%.

`COc1cccc(N(CC(=O)NC2CCCC2)C(=O)Cn2nnc(-c3ccc(C)cc3)n2)c1`: the inhibition is 7.66%.

As for `CC(=O)c1ccc(S(=O)(=O)N2CCC(Oc3ccc(-n4cnnn4)cc3)CC2)cc1`, the inhibition is 2.61%.

Regarding `Cc1cccc2cc3c(N)c(C(=O)N4CCCc5ccccc54)sc3nc12`, the inhibition was 76.1% (active).

Consider `Cc1c(C(=O)N2CCN(c3ccc(F)cc3)CC2)oc2c1C(=O)CCC2`, for which the inhibition was -8.48%.

Turning to `Fc1ccc(N2CCN(Cc3cnc(Oc4ccc(Br)cc4)s3)CC2)cc1`, the inhibition was 46.4% (active).

For the compound `O=C(Nc1ccc(S(=O)(=O)N2CCCCC2)cc1)C1CC(=O)N(c2ccc(F)cc2)C1` (centres undefined), the inhibition was 45.7% (active).

Consider `CC(=O)N1c2ccc(S(=O)(=O)NCCC(=O)N(C)C3CCCCC3)cc2CC1C` (centres undefined), for which the inhibition is -4.73%.

As for `Cc1ccc(S(=O)(=O)N2CCN(CC(=O)N/N=C/c3ccc(Br)s3)CC2)cc1`, the inhibition is 66.9% (active).

For the compound `CN1CCN(C(=O)Cn2c(C(F)(F)F)nc3ccccc32)CC1`, the inhibition is -3.36%.

As for `COc1ccccc1N1CCN(c2nc(C)cc(=O)[nH]2)CC1`, the inhibition was -15.3%.

In the case of `CCn1c(SCC(=O)NNC(=O)c2ccc(OC)cc2)nnc1C(C)C`, the inhibition is 12.9%.

In the case of `COC(=O)c1ccc(COC(=O)c2cnc(Cl)c(Cl)c2)cc1`, the inhibition was 4.66%.

As to `O=C(NCC(O)c1ccc([N+](=O)[O-])cc1)C1CCCCC1` (centres undefined), the inhibition was 19.3%.

For `CCOP(=O)(OCC)C(Cc1ccccc1)N=C(c1ccccc1)c1ccccc1` (centres undefined), the inhibition was 23.7%.

`CCOC(=O)C(C)Oc1cccc2c(=O)n(CC(=O)N3CCc4ccccc43)ccc12` (centres undefined): the inhibition is 11.2%.

In the case of `CC1(c2nnc(Cc3ccccc3)o2)CC(c2ccccc2F)=NO1` (centres undefined), the inhibition was -4.25%.

On to `CC1(C)Oc2ccc(C(=O)N3CCOCC3)cc2N(CC(=O)Nc2ccccc2)C1=O`, for which the inhibition is 1.64%.

In the case of `c1ccc(-c2cnc(CN3CCN(c4ccccc4)CC3)o2)cc1`, the inhibition is 3.15%.

With `Cc1ccc(-c2c(C)n([O-])c3c([n+]2=O)CCC3)cc1`, the inhibition was 0.406%.

With `CCCc1cc(=O)oc2cc(OCC(=O)Nc3ccc(CN4CCOCC4)cc3)c(Cl)cc12`, the inhibition is -0.759%.

Regarding `Nc1nc(SCC(=O)NN(c2ccccc2)c2ccccc2)n[nH]1`, the inhibition is -1.98%.

Regarding `CSCCC(c1nnnn1Cc1ccccc1)N1CCN(C/C=C/c2ccccc2)CC1` (centres undefined), the inhibition was 19.1%.

`CC(C)c1ccc(N2CC(C(=O)Nc3nccs3)CC2=O)cc1` (centres undefined): the inhibition was 5.79%.

As for `CCC(C(=O)NC1CCCCC1)N(C(=O)c1snc(C(N)=O)c1N)c1ccc(OC)cc1OC` (centres undefined), the inhibition is 8.28%.

`O=C(Nc1ccccc1Cl)/C(Cl)=C(\Cl)S(=O)c1ccccc1` (centres undefined): the inhibition was 59.7% (active).

Turning to `c1ccc(CN2CCC(N=C3NN=C(c4ccc5c(c4)OCCO5)CS3)CC2)cc1`, the inhibition is 6.66%.

With `Cc1ccc(C)c(C(=O)N2CCC(n3nccc3NC(=O)C3CC3)CC2)c1`, the inhibition was 5.07%.

Turning to `Cc1cccc(-n2c(O)c(C=Nc3ccccc3N)c(=O)[nH]c2=O)c1`, the inhibition is 95.3% (active).

`COc1ccc(C(c2nnnn2C2CCCCC2)N2CCN(c3ccccc3F)CC2)cc1` (centres undefined): the inhibition is 31.1%.

Take `O=C1C=C(c2cccc(Cl)c2)C[C@@H](c2ccc(F)cc2)C1`: the inhibition is 22.1%.

In the case of `CCCCn1nnnc1C(c1ccccc1)N1CCN(c2ccccc2OC)CC1` (centres undefined), the inhibition was 1.91%.

Take `C=CCN(Cc1nc(-c2cc(OC)c3c(c2)OCO3)oc1C)C1CCS(=O)(=O)C1` (centres undefined): the inhibition was -4.13%.

With `O=C(c1ccc(-n2cnnn2)cc1)N1CCN(C(c2ccccc2)c2ccccc2)CC1`, the inhibition was 79% (active).

Turning to `Cc1ccc(OCC(=O)N2CCN(C(=O)c3cccnc3)CC2)cc1`, the inhibition is 50.4% (active).

Take `CC(CNS(=O)(=O)c1ccc(Br)cc1)CN(C)C` (centres undefined): the inhibition was 0.0488%.

For `Cc1cccc(C)c1-n1nnnc1C(CCc1ccccc1)N1CCN(C/C=C/c2ccccc2)CC1` (centres undefined), the inhibition was 39.8% (active).

For the compound `Fc1ccccc1/C=N/Nc1cc(N2CCCCC2)ncn1`, the inhibition is 53.8% (active).

On to `CCOC(=O)[C@]12CCCC=C1N(CCC1=CCCCC1)C(=O)[C@H](CC(=O)N1CCSCC1)C2`, for which the inhibition is 7.49%.

As for `Cc1cc2nc3n(c2cc1C)CC1CC(C(=O)NCCC(C)C)N(C)C31` (centres undefined), the inhibition is 6.24%.

Regarding `COc1cc2c(cc1NC(=O)CN1CCN(S(=O)(=O)c3ccc(F)cc3)CC1)oc1ccccc12`, the inhibition was 3.04%.

`CC1(Cc2ccccc2C#N)C(=O)Nc2ccc(-c3ccc4[nH]ccc4c3)cc21` (centres undefined): the inhibition is 47.3% (active).

With `CCOc1ccc(CCNC(=O)C(CC)n2nc(C)n3c(cc4sccc43)c2=O)cc1OCC` (centres undefined), the inhibition was 0.672%.

Take `COc1ccc(C(=O)/C=C/c2ccc(OC3CSC3)cc2)cc1`: the inhibition was 60.1% (active).

As to `CCOc1ccc(C(C)=O)cc1COC(=O)CNC(=O)c1cccs1`, the inhibition was 4.34%.

Consider `Cc1ccc(S(=O)(=O)N2[C@@H](c3cccc4ccccc34)C(C(=O)O)=C[C@H]2C(C)(C)C)cc1`, for which the inhibition is -1.04%.

Take `Cc1nc(-c2ccccc2)sc1C(=O)/C=C/c1ccccc1`: the inhibition was 55.4% (active).

Regarding `NS(=O)(=O)c1ccccc1NC(=O)c1c(O)c2ccccc2[nH]c1=O`, the inhibition is 2.5%.

Turning to `CN1CCc2ccccc2C1Cc1ccccc1NC(=O)c1sc2ccccc2c1Cl` (centres undefined), the inhibition was 65.6% (active).

Take `CCOc1ccc(S(=O)(=O)NCCC(=O)NCC2CCCO2)cc1` (centres undefined): the inhibition is -4.42%.

Take `CC(C)OC(=O)CN1C(=O)C(=O)c2ccccc21`: the inhibition was 54.2% (active).

Consider `O=C(c1cc2cc(F)ccc2[nH]1)N1CCN(c2ccc(F)cc2)CC1`, for which the inhibition was 71.3% (active).

Regarding `COCCNc1nc2nonc2nc1N(C)Cc1ccc(C)cc1`, the inhibition is -3.45%.

Regarding `O=C(c1ccc(OC2CCN(C(=O)c3cccnc3)CC2)cc1)N1CCCCCC1`, the inhibition was -4.37%.

Take `COC(=O)c1cccc([N+](=O)[O-])c1CS(=O)(=O)c1ccc(C)cc1`: the inhibition is -6.03%.

As to `O=C(CC1SCCNC1=O)Nc1ccc(Cl)cc1` (centres undefined), the inhibition was 0.627%.

`COc1cccc(-c2cnc(OC(C)(C)C)nc2OC(C)(C)C)c1`: the inhibition is -3.37%.

Take `CCCn1nc(C(=O)N2CCCc3ccccc32)c2ccccc2c1=O`: the inhibition was 14.1%.

Regarding `CCC1NC(=O)c2cccnc2-n2c1nc1ccc(C)cc1c2=O` (centres undefined), the inhibition was -1.36%.

With `CCOC(=O)[C@]12CCCC=C1N(CCC1=CCCCC1)C(=O)[C@H](CC(=O)N1CCCCC1)C2`, the inhibition was 8.47%.

For `Cc1cccc(N(CC(=O)Nc2ccc(-c3nc4ccc(C)cc4s3)cc2)S(C)(=O)=O)c1`, the inhibition was 9.99%.

`CCCCC(=O)N(C)c1c(CC)nc2c(OCc3ccc(S(C)(=O)=O)cc3)cccn12`: the inhibition was -7.39%.

As for `CC(C)Oc1ccc(C(=O)NC(C)(C)CO)cc1`, the inhibition is -14.5%.

As for `CCCc1nc2ccccc2c(C(=O)OCc2nnc(-c3cc(OC)c(OC)c(OC)c3)o2)c1CC`, the inhibition was 51.2% (active).

Turning to `COc1ccc(-c2cc(C3CCN(c4ncccc4[N+](=O)[O-])CC3)[nH]n2)cc1`, the inhibition is 37.5% (active).

Regarding `Cc1cccc(C(=O)NNC(=O)CSc2nnc(C(C)C)n2C)c1`, the inhibition was 2.91%.

In the case of `O=C(Nc1ccc(S(=O)(=O)N2CCCCC2)cc1)C1CCN(C(=O)c2ccc(F)cc2)CC1`, the inhibition is 17%.

For `N#CCCCn1c(O)c(N=NC(=O)C(O)c2ccccc2)c2ccccc21` (centres undefined), the inhibition is 10.8%.

In the case of `CSCCC(NC(=O)COc1ccccc1)C(=O)N1CCN(c2cccc(C(F)(F)F)c2)CC1` (centres undefined), the inhibition is 26.3%.
